Results reported in PubChem BioAssay (NCI).
The panel holds about 79,000 compounds, 15% with a hit somewhere; the sample as a whole holds those more often. Calls of active or inactive are those of the source. Rule as the data show it: active = growth inhibition above about 70%; inactive = the rest.

Tests used:
[1] = NCI Yeast Anticancer Drug Screen. Data for the rad50 strain (AID 155);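 also: 0% = growth of vehicle-only cultures of the same strain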; conditions: S. cerevisiae rad50 strain growth inhibition, stronger effect = higher value
Method in brief: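 Readout: growth inhibition relative to vehicle-treated cultures. Compound exposure was carried out in a genetically defined yeast strain deficient in DNA damage repair.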

[2] = NCI Yeast Anticancer Drug Screen. Data for the mec2-1 strain (AID 157); conditions: S. cerevisiae mec2-1 strain, stronger effect = higher value
Method in brief: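 Growth inhibition is read against vehicle-treated controls after compound exposure of the mec2-1 yeast strain, which is defective in DNA damage repair or cell cycle control.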

[3] = NCI Yeast Anticancer Drug Screen. Data for the sgs1 mgt1 strain (AID 161);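 also: 0% = growth of cultures given vehicle only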; conditions: S. cerevisiae sgs1 mgt1 strain, stronger effect = higher value
Method in brief: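 Compounds are added to genetically altered yeast, and growth is compared with cultures given vehicle alone to give percent inhibition.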

[4] = NCI Yeast Anticancer Drug Screen. Data for the cln2 rad14 strain (AID 165);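 also: 0% = growth equal to vehicle treated cultures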; conditions: S. cerevisiae cln2 rad14 strain, stronger effect = higher value
Method in brief: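 Growth inhibition, relative to vehicle-treated controls, is the read-out. The test organism is a yeast strain with defined genetic alterations, cln2 rad14.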

[5] = NCI Yeast Anticancer Drug Screen. Data for the bub3 strain (AID 167); conditions: S. cerevisiae bub3 mutant strain, stronger effect = higher value
Method in brief: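 Readout: yeast growth inhibition, expressed relative to vehicle-only wells. The test organism is a mutant strain from a panel with lesions in DNA repair or checkpoint genes.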

[6] = NCI Yeast Anticancer Drug Screen. Data for the mlh1 rad18 strain (AID 175); conditions: S. cerevisiae mlh1 rad18 strain growth inhibition, stronger effect = higher value
Method in brief: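 Cells of a genetically altered yeast strain, deficient in DNA damage repair, were treated with compound. Their growth was then compared with that of vehicle-treated cultures to give inhibition.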

[7] = at 5.0 µM (retest, dose inferred, filed as 0.5)
[8] = at 50.0 µM (retest, dose inferred, filed as 5.0)

Measured: growth inhibition

Cc1ccc(C)c(N2C(=O)C(=O)c3c(C)ccc(C)c32)c1
active: [1]; [8] 96% | [1]; at 50.0 µM 99% | [2]; at 50.0 µM 99% | [3]; [8] 98% | [3]; at 50.0 µM 97.7% | [4]; at 50.0 µM 89.8% | [5]; at 50.0 µM 97.8% | [6]; [8] 80% | [6]; at 50.0 µM 98.8%
inactive: [1]; [7] 12% | [2]; [7] 13% | [2]; [8] 66% | [3]; [7] 12% | [4]; [7] 27% | [4]; [8] 23% | [5]; [7] 8% | [5]; [8] 10% | [6]; [7] 14%

O=C(Nc1cc(-c2ccccc2)[nH]n1)c1ccccc1
inactive: [1]; [7] 34% | [1]; [8] 36% | [1]; at 50.0 µM 33.4% | [2]; [7] 29% | [2]; [8] 37% | [2]; at 50.0 µM 16.1% | [3]; [7] 38% | [3]; [8] 58% | [3]; at 50.0 µM 23.9% | [4]; [7] 23% | [4]; [8] 25% | [4]; at 50.0 µM 18% | [5]; [7] 31% | [5]; at 50.0 µM 56.8% | [6]; [7] 46% | [6]; [8] 47% | [6]; at 50.0 µM 23.4%
active: [5]; [8] 73%

Cc1ccc2c(C3Cc4ccccc4N3C(=O)/C=C\C(=O)O)c(C)[nH]c2c1 (configuration not stated)
active: [1]; [8] 85% | [1]; at 50.0 µM 87.5% | [2]; [8] 91% | [2]; at 50.0 µM 88.7% | [3]; [8] 89% | [3]; at 50.0 µM 92.7% | [4]; [8] 82% | [4]; at 50.0 µM 90.1% | [5]; [8] 90% | [5]; at 50.0 µM 90.6% | [6]; [8] 95% | [6]; at 50.0 µM 89.1%
inactive: [1]; [7] 23% | [2]; [7] 24% | [3]; [7] 37% | [4]; [7] 27% | [5]; [7] 35% | [6]; [7] 39%

ONC(=Nc1ccccc1)c1ccccc1
active: [1]; [8] 73% | [1]; at 50.0 µM 95.4% | [2]; at 50.0 µM 98.3% | [3]; [8] 78% | [3]; at 50.0 µM 96.3% | [4]; [8] 86% | [4]; at 50.0 µM 96.6% | [5]; at 50.0 µM 95.2% | [6]; [8] 75% | [6]; at 50.0 µM 97.9%
inactive: [1]; [7] -137% | [2]; [7] -42% | [2]; [8] 47% | [3]; [7] -55% | [4]; [7] -58% | [5]; [7] -66% | [5]; [8] 35% | [6]; [7] -120%

Oc1cc(Br)cc2cccnc12
active: [1]; [7] 99% | [1]; [8] 99% | [1]; at 50.0 µM 87.7% | [2]; [7] 98% | [2]; [8] 99% | [2]; at 50.0 µM 92% | [3]; [7] 98% | [3]; [8] 99% | [3]; at 50.0 µM 84.3% | [4]; [7] 99% | [4]; [8] 99% | [4]; at 50.0 µM 89.5% | [5]; [7] 99% | [5]; [8] 99% | [5]; at 50.0 µM 88.7% | [6]; [7] 99% | [6]; [8] 99% | [6]; at 50.0 µM 83.8%

CCO/C=C1/N=C(c2cc(Cl)cc([N+](=O)[O-])c2)OC1=O
inactive: [1]; [7] 4% | [1]; [8] -7% | [1]; at 50.0 µM 11.7% | [2]; [7] -2% | [2]; [8] 12% | [2]; at 50.0 µM 1.3% | [3]; [7] -15% | [3]; [8] 2% | [3]; at 50.0 µM 13.7% | [4]; [7] 18% | [4]; [8] 22% | [4]; at 50.0 µM -60.5% | [5]; [7] 6% | [5]; [8] 5% | [5]; at 50.0 µM -8.75% | [6]; [7] -15% | [6]; [8] 6% | [6]; at 50.0 µM 9.15%

O=C1C=C(c2ccccc2)OC1(Nc1ccccc1)c1ccccc1 (configuration not stated)
active: [1]; at 50.0 µM 71.7% | [3]; at 50.0 µM 76.4% | [5]; at 50.0 µM 72.8%
inactive: [1]; [7] 4% | [1]; [8] 60% | [2]; [7] 4% | [2]; [8] 65% | [2]; at 50.0 µM 56.6% | [3]; [7] 2% | [3]; [8] 62% | [4]; [7] 9% | [4]; [8] 53% | [4]; at 50.0 µM 45.2% | [5]; [7] 11% | [5]; [8] 62% | [6]; [7] 9% | [6]; [8] 67% | [6]; at 50.0 µM 59.9%

O=C1C2C3CCC(O3)C2C(=O)N1c1cccc2ccccc12 (configuration not stated)
inactive: [1]; [7] -1% | [1]; [8] -27% | [1]; at 50.0 µM -1.2% | [2]; [7] -5% | [2]; [8] -5% | [2]; at 50.0 µM 8.15% | [3]; [7] -3% | [3]; [8] 1% | [3]; at 50.0 µM 49% | [4]; [7] 0% | [4]; [8] 1% | [4]; at 50.0 µM -7.35% | [5]; [7] 0% | [5]; [8] 7% | [5]; at 50.0 µM -10.4% | [6]; [7] 0% | [6]; [8] 5% | [6]; at 50.0 µM 8.3%

OCCN1CCN(CCCN2c3cc(Cl)ccc3Sc3ccsc32)CC1
active: [1]; [8] 98% | [1]; at 50.0 µM 98.5% | [2]; [8] 98% | [2]; at 50.0 µM 98.4% | [3]; [8] 95% | [3]; at 50.0 µM 98.7% | [4]; [8] 97% | [4]; at 50.0 µM 94.4% | [5]; [8] 97% | [5]; at 50.0 µM 97.6% | [6]; [8] 97% | [6]; at 50.0 µM 98.1%
inactive: [1]; [7] -8% | [2]; [7] 0% | [3]; [7] -7% | [4]; [7] -7% | [5]; [7] -2% | [6]; [7] -7%
